Assay results from PubChem BioAssay.
Unmarked numbers belong to inactive results. Where a call stands in place of a potency, no number is given. For some assays here: Potency and affinity values are given separately. Active and inactive are the calls of the source. Unless noted, the rule behind the calls is not given here.

Legend:
[1] = antimalarial activity against Dd2 strain (AID 2302;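 active = growth inhibition above 50% at the single 2 µM test dose, taken to imply half-maximal potency below 2 µM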); conditions: P. falciparum Dd2 in RBCs, LDH growth readout, 72 h; at 2 µM; stronger effect = higher value
[2] = human hepatoma cell viability loss – ATP luminescence, cytotoxicity control for P. falciparum antimalarial project, primary screen (AID 2303;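 active = inhibition above 50%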); conditions: HepG2 viability, 24-48 h, at 10 µM, stronger effect = higher value
[3] = molecular target: L-lactate dehydrogenase (Plasmodium falciparum (isolate CDC / Honduras)) (UniProt Q27743); assay: PfLDH activity inhibition – cell lysate, 3D7 strain, counter-screen for P. falciparum growth inhibition project (AID 2304); conditions: P. falciparum 3D7 crude extract, LDH APAD/NBT absorbance; at 2 µM; stronger effect = higher value
L-lactate dehydrogenase (Plasmodium falciparum (isolate CDC / Honduras)), sequence (Q27743 whole entry, looked up): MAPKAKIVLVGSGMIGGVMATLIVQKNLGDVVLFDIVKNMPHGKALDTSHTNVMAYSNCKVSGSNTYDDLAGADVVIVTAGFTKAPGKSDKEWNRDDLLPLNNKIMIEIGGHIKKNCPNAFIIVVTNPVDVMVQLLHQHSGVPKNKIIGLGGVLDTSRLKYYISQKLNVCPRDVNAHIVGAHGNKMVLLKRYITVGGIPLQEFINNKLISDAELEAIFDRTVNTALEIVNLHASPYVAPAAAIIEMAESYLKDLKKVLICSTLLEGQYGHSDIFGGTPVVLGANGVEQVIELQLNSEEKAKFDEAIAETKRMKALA

[4] = inhibition of 3D7 malaria parasite growth – strain 3D7 (AID 2306); conditions: P. falciparum 3D7 erythrocytic growth, LDH absorbance, 72 h; at 2 µM; stronger effect = higher value
[5] = molecular target: Calcium-dependent protein kinase 1 (Plasmodium falciparum (isolate 3D7)) (UniProt P62344); assay: PfCDPK1 kinase inhibitors, biochemical, TCAMS library (AID 1159585; cut-off not given, nearly all actives have IC50 up to about 0.98 µM;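 note: inhibitors leave more ATP so luminescence rises with inhibition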); conditions: recombinant PfCDPK1, Kinase-Glo ATP depletion luminescence
Calcium-dependent protein kinase 1 (Plasmodium falciparum (isolate 3D7)), sequence (P62344 whole entry, looked up): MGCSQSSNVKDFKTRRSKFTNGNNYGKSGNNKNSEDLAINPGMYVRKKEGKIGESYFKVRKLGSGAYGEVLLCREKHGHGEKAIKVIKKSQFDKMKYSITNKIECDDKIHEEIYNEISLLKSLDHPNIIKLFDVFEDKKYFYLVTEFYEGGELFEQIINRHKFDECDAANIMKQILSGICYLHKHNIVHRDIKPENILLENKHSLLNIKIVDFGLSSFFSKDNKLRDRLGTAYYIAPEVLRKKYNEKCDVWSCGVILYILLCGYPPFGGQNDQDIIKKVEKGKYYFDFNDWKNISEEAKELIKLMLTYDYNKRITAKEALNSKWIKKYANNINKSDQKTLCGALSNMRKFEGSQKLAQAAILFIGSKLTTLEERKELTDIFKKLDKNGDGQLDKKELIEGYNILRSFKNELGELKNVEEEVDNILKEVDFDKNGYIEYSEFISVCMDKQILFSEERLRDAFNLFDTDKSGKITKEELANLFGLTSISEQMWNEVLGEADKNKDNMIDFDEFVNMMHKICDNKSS

[6] = molecular target: Plasmodium falciparum protein kinase 6 (PK6, PF3D7_1337100) (UniProt Q8IDW1); assay: PfPK6 kinase inhibitors, biochemical, TCAMS library (AID 1159586); conditions: recombinant PfPK6, Kinase-Glo ATP depletion luminescence
Plasmodium falciparum protein kinase 6 (PK6, PF3D7_1337100), sequence (Q8IDW1 1-305): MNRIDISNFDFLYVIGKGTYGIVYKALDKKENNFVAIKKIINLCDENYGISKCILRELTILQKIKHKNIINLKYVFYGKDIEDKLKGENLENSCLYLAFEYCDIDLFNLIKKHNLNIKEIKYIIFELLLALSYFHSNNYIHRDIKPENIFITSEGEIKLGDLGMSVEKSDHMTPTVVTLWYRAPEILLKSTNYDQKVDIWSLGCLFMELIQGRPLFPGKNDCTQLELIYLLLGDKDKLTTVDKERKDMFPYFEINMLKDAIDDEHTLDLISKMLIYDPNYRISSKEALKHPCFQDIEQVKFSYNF

[7] = molecular target: Protein kinase 7 (PK7), Plasmodium falciparum 3D7 (PF3D7_0213400) (UniProt Q7YTF7); assay: inhibition of Plasmodium PK7 catalytic activity – biochemical, TCAMS antimalarial set, Kinase-Glo luminescence (AID 1159587); conditions: recombinant PfPK7, Kinase-Glo ATP depletion luminescence
Protein kinase 7 (PK7), Plasmodium falciparum 3D7 (PF3D7_0213400), sequence (Q7YTF7 1-343): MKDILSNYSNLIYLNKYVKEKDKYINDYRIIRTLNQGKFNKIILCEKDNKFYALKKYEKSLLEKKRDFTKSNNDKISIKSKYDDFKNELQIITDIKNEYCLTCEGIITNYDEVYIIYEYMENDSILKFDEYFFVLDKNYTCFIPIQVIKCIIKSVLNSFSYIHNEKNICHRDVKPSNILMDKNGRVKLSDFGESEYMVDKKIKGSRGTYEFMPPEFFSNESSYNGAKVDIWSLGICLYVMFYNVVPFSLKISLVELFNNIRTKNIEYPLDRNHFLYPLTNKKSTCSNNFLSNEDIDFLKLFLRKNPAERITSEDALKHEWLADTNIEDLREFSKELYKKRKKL

[8] = molecular target: Calcium-dependent protein kinase 4 (Plasmodium falciparum (isolate 3D7)) (UniProt Q8IBS5); assay: PfCDPK4 kinase inhibitors, biochemical, TCAMS library (AID 1159588; cut-off not given, nearly all actives have IC50 up to about 0.91 µM); conditions: recombinant PfCDPK4, Kinase-Glo ATP depletion luminescence
Calcium-dependent protein kinase 4 (Plasmodium falciparum (isolate 3D7)), sequence (Q8IBS5 whole entry, looked up): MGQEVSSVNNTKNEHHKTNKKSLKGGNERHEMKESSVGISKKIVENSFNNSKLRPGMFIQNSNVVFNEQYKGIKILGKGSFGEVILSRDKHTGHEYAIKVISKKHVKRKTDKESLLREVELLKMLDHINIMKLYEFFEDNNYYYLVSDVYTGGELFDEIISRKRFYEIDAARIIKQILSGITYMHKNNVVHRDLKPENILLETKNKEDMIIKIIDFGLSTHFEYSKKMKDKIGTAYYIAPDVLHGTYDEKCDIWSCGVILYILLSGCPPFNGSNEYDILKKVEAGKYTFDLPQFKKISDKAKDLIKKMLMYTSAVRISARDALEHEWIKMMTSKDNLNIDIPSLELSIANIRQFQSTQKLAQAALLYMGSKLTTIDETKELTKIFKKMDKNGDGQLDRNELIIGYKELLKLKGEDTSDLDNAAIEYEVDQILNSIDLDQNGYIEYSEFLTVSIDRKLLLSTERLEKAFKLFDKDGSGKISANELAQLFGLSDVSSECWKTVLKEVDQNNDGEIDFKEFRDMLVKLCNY

Row | Compound | growth inhibition [1] | inhibition [2] | inhibition [3] [%] | growth inhibition [4] | outcome [5] | outcome [6] | outcome [7] | outcome [8]
1 | CN1CCN(c2ccnc3ccc(NC(=O)Cc4ccc(Br)c5ccccc45)cc23)CC1 | 99% (active) | 8% | -3 | 96% (active) | inactive | inactive | inactive | inactive
2 | COc1cc2c(cc1N(C(C)C)S(=O)(=O)c1sc3ccc(Cl)cc3c1C)CCNCC2 | 70% (active) | 98% (active) | -3 | 91% (active) | inactive | inactive | inactive | inactive
3 | O=C(Nc1cccc(CN2CCCN(Cc3ccc4c(c3)OCO4)CC2)c1)c1cc2ccccc2s1 | 11% | 32% | 2 | 95% (active) | inactive | inactive | inactive | inactive
4 | COc1ccc(Cl)cc1N1CCN(CCCNC(=O)c2ccc(-c3nc4cc(Cl)c(C)cc4[nH]3)s2)CC1 | 97% (active) | -1% | 1 | 102% (active) | inactive | inactive | inactive | inactive
5 | NCC1CCCN1Cc1ccc(-c2ccc(-c3nc4ccc(C(F)(F)F)cc4[nH]3)cc2)cc1 (stereo not given) | 98% (active) | 35% | 3 | 101% (active) | inactive | inactive | inactive | inactive
6 | CN(C)CC(=O)Nc1cccc(Nc2nccc(NCC(O)c3ccccc3)n2)c1 (stereo not given) | 3% | 30% | -5 | 102% (active) | inactive | inactive | inactive | inactive
7 | COc1ccc2nccc(NN=Cc3ccccc3Cl)c2c1 | 99% (active) | 29% | -4 | 100% (active) | inactive | inactive | inactive | inactive
8 | Cc1cnc(Nc2ccccc2)nc1N[C@@H](CCCN)C(=O)Nc1ccccc1 | 0% | -2% | -1 | 101% (active) | inactive | inactive | inactive | inactive
9 | CN(CC1CCC(NC(=O)/C=C/c2ccc(Cl)c(Cl)c2)CC1)C1CCC(c2c[nH]c3ccccc23)CC1 (stereo not given) | 53% (active) | 53% (active) | -3 | 99% (active) | inactive | inactive | inactive | inactive
10 | OCC1CCN(Cc2ccc(-c3ccc(-c4nc5ccccc5[nH]4)cc3)cc2)CC1 | 84% (active) | 37% | 1 | 100% (active) | inactive | inactive | inactive | inactive
